# Source: the supplement of paper PMC8728848
# Shown is part of a subset that was picked to be rich in the strongest signals.
# B1: Surfactant Protein D (Human); Neck + Carbohydrate Recognition Domain (NCRD) (Homo sapiens) (protein)
# chain: MLLFLLSALVLLTQPLGYLEAEMKTYSHRTMPSACTLVMCSSVESGLPGRDRDGREGPRGEKGDPGLPGAAGQAGMPGQAGPVGPKGDNGSVGEPGPKGDTGPSGPPGPPGVPGPAGREGALGKQGNIGPQGKPGPKGEAGPKGEVGAPGMQGSAGARGLAGPKGERGVPGERGVPGNTGAAGSAGAMGPQGSPGARGPPGLKGDKGIPGDKGAKGESGLPDVASLRQQVEALQGQVQHLQAAFSQYKKVELFPNGQSVGEKIFKTAQFVKPFTEAQLLCTQAGGQLASPRSAAENAALQQLVVAKNEAAFLSMTDSKTEGKFTYPTGESLVYSNWAPGKPNDDGGSEDCVEIFTNGKWNDRACGEKRLVVCEF
# Tests used:
# Experiment in all cases: glycan array binding signal (z-score within array); higher = stronger binding
# Settings in all cases: glycan notation: IUPAC condensed, linker removed; mutation: E321K
# [1] = target: Fuc(a1-2)Gal(b1-4)[Fuc(a1-3)]GlcNAc
# How it was run: (§1)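 From the Consortium for Functional Glycomics database, 3228 arrays were curated, keeping only those whose protein sequence was available. Binding is given as a within-array Z-score averaged across arrays sharing a protein sequence and across linkers. Negative Z-scores can be read as non-binding.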
# [2] = target: Fuc(a1-2)[GalNAc(a1-3)]Gal(b1-3)GlcNAc
# How it was run: as §1
# [3] = target: Fuc(a1-2)[GalNAc(b1-3)]Gal
# How it was run: as §1
# [4] = target: Gal(a1-3)Gal
# How it was run: as §1
# [5] = target: Gal(a1-3)Gal(b1-4)GlcNAc
# How it was run: as §1
# [6] = target: Gal(b1-4)GalNAc(a1-3)[Fuc(a1-2)]Gal(b1-4)GlcNAc
# How it was run: as §1
# [7] = target: Gal(b1-4)Glc
# How it was run: as §1
# [8] = target: Gal(b1-4)GlcNAc(b1-3)Gal(b1-3)GlcNAc
# How it was run: as §1
# [9] = target: Gal(b1-4)GlcNAc(b1-3)GalNAc
# How it was run: as §1
# [10] = target: Gal(b1-4)GlcNAc(b1-6)[Gal(b1-3)]GalNAc
# How it was run: as §1
# [11] = target: Gal6S(b1-4)Glc6S
# How it was run: as §1
# [12] = target: GlcNAc(b1-3)[GlcNAc(b1-6)]GalNAc
# How it was run: as §1
# [13] = target: GlcNAc(b1-4)GlcNAc
# How it was run: as §1
# [14] = target: GlcNAc(b1-4)GlcNAc(b1-4)GlcNAc(b1-4)GlcNAc(b1-4)GlcNAc(b1-4)GlcNAc
# How it was run: as §1
# [15] = target: Man(a1-2)Man(a1-2)Man(a1-6)[Man(a1-3)]Man
# How it was run: as §1
# [16] = target: Neu5Ac(a2-3)Gal(b1-3)GalNAc6S
# How it was run: as §1
# [17] = target: Neu5Ac(a2-3)Gal(b1-4)GlcNAc(b1-3)Gal(b1-3)GlcNAc
# How it was run: as §1
# [18] = target: Neu5Ac(a2-3)Gal(b1-4)GlcNAc(b1-3)Gal(b1-4)[Fuc(a1-3)]GlcNAc
# How it was run: as §1
# [19] = target: Neu5Ac(a2-3)Gal6S(b1-4)GlcNAc
# How it was run: as §1
# [20] = target: Neu5Ac(a2-3)GalNAc(b1-4)GlcNAc
# How it was run: as §1
# [21] = target: Neu5Ac(a2-6)Gal(b1-4)GlcNAc(b1-2)Man(a1-3)[GlcNAc(b1-2)Man(b1-4)GlcNAc(b1-2)Man(a1-6)]Man(b1-4)GlcNAc(b1-4)GlcNAc
# How it was run: as §1
# [22] = target: Neu5Ac(a2-6)Gal(b1-4)GlcNAc(b1-3)Gal(b1-4)GlcNAc
# How it was run: as §1
# [23] = target: Neu5Ac(a2-8)Neu5Ac(a2-8)Neu5Ac
# How it was run: as §1
# [24] = target: Neu5Ac(a2-8)Neu5Ac(a2-8)Neu5Ac(a2-3)Gal(b1-4)Glc
# How it was run: as §1
# [25] = target: Neu5Ac(b2-6)GalNAc
# How it was run: as §1
binder,measurement,setting,value
B1,glycan array binding signal (z-score),[1],-0.011
same,glycan array binding signal (z-score),[2],-0.437
same,glycan array binding signal (z-score),[3],-0.418
same,glycan array binding signal (z-score),[4],-0.277
same,glycan array binding signal (z-score),[5],0.494
same,glycan array binding signal (z-score),[6],-0.87
same,glycan array binding signal (z-score),[7],-0.968
same,glycan array binding signal (z-score),[8],-0.871
same,glycan array binding signal (z-score),[9],-0.758
same,glycan array binding signal (z-score),[10],-0.831
same,glycan array binding signal (z-score),[11],2.78
same,glycan array binding signal (z-score),[12],-0.62
same,glycan array binding signal (z-score),[13],2.94
same,glycan array binding signal (z-score),[14],-0.106
same,glycan array binding signal (z-score),[15],0
same,glycan array binding signal (z-score),[16],0.404
same,glycan array binding signal (z-score),[17],-0.578
same,glycan array binding signal (z-score),[18],0.062
same,glycan array binding signal (z-score),[19],0.549
same,glycan array binding signal (z-score),[20],3.92
same,glycan array binding signal (z-score),[21],5.34
same,glycan array binding signal (z-score),[22],-0.587
same,glycan array binding signal (z-score),[23],-0.381
same,glycan array binding signal (z-score),[24],-0.475
same,glycan array binding signal (z-score),[25],3.67
